# Peg3 prom inh-1: inhibitors of Peg3 promoter. HeLa PEG-Prom luciferase reporter, luminescence, overnight. inhibition, % at 20 µM. 360,000 compounds, 1.7% hits;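 active = inhibition of at least 50% at 20 µM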
# MITF TRPM1 inh: MITF TRPM1 promoter inhibition in SK-MEL-5 cells. 330,000 compounds, 0.83% hits. SK-MEL-5 TRPM1 promoter luciferase, 24 h. inhibition, % at 12.5 µM;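 active = mean inhibition across replicates of 60% or more, whatever share of single replicates reaches that level; inconclusive = some that reach 60%, reason not given; inactive = mean inhibition across replicates below 60%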
# KKLEB cytotox: counter-screen for CF NF-kB inhibitors: cytotoxicity | AID 602141 | 360,000 compounds, 0.36% hits | KKLEB CF airway cells viability, ATPlite luminescence, overnight; hits give low values; cells stimulated with P. aeruginosa culture filtrate | activity change (cytotoxicity), % at 5 µM;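 active = corrected activity change at or below -50% at 5 µM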
# LMP1 NFkB inh: Epstein-Barr LMP1 NF-kappaB reporter inhibition; LMP1-induced NF-kappaB luciferase reporter cells, luminescence; 350,000 compounds, 0.69% hits; inhibition, % at 12.5 µM; in the data active = inhibition above about 41%; inconclusive = no clear call, values can overlap the other calls;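 note: 0% = neutral control wells and 100% = reference inhibitor control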
# CF NFkB inh: cystic fibrosis NF-kB activation inhibition. KKLEB NF-kB-GFP reporter, PAF-induced, GFP fluorescence overnight. inhibition, % at 5 µM. 360,000 compounds, 0.86% hits. AID 588850;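 active = at least 50% inhibition at 5 µM, scaled per plate between neutral and stimulator controls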;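 note: PAF is a Pseudomonas aeruginosa culture filtrate used as stimulus; plate controls were PAF-stimulated DMSO wells for no effect and unstimulated DMSO wells for full effect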
# HIF-2a block: blocks HIF-2a reporter activity | 786-0 RCC cells HIF-2a reporter, luciferase luminescence, overnight | inhibition, % at 18.8 µM | 360,000 compounds, 0.72% hits | AID 624352;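 active = inhibition of the luminescence signal of 40% or more relative to plate controls, in a single-dose primary screen at 18.75 µM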
# Peg3 prom inh-2: Peg3 promoter inhibition confirmation | shares compounds with Peg3 prom inh-1 | HeLa PEG-Prom luciferase reporter, luminescence, overnight | inhibition, % at 20 µM | 1,300 compounds, 84% hits | AID 602417;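 active = at 20 µM dose, 40% or more inhibition averaged across four replicates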
# Starred values were filed as active, the others as inactive; ? = inconclusive; / = no result given. Most compounds without a hit are left out; they make up all but 3% or so of the library.
SMILES,Peg3 prom inh-1,MITF TRPM1 inh,KKLEB cytotox,LMP1 NFkB inh,CF NFkB inh,HIF-2a block,Peg3 prom inh-2
COc1ccc(-c2coc3c(C(=O)NCc4cccs4)cccc23)c(C)c1,22,/,-9,/,29,-24,/
CCOc1cc(C(c2c(C)[nH][nH]c2=O)c2c(C)[nH][nH]c2=O)ccc1OCc1ccc([N+](=O)[O-])cc1,-3,10,-2,5,-34,-2,/
CC1(C(=O)Nc2cccc(OC(F)(F)F)c2)Cc2c(-c3cccc(C(F)(F)F)c3)ccnc2O1 (configuration not stated),14,/,-15,/,3,10,/
COC(=O)N/N=C/c1ccc([N+](=O)[O-])s1,-5,23,1,-10,-28,4,/
CC1=C(C(=O)N2CCCCCC2)CC(CC(=O)NCCCN(C)C)C(=O)N1Cc1ccc(F)cc1 (configuration not stated),/,/,/,/,/,9,/
COc1ccc(C(c2sc3nc(C)nn3c2O)N2CCc3ccccc3C2)cc1 (configuration not stated),5,/,-9,-2,-14,0,/
C/C(=N\NC(=O)c1c(C)nc2ccccn12)c1ccc(O)cc1O,52*,51,2,14,1,5,60*
CCc1ccc(/C=C2\SC(=S)N(CCCC(=O)Nc3cc(C)on3)C2=O)cc1,72*,/,6,37,-12,77*,66*
O=C1C(Cl)=C(Nc2ccccc2)C(=O)c2ccccc21,102*,90*,-83*,93*,93*,97*,98*
Cc1cccc(C(=O)O/N=C(\N)c2ccccn2)c1,56*,35,-20,38,-16,32,40*
OC(c1ccc(F)cc1)c1ncc(-c2cccc3ccccc23)[nH]1 (configuration not stated),-6,/,7,/,-15,-42,/
CC(C)c1ccc(-c2nc3ccccc3s2)cc1,72*,92*,-79*,70*,21,77*,83*
O=C(C[n+]1ccc(-c2cc(C(=O)Nc3cccc(C(F)(F)F)c3)c3ccccc3n2)cc1)c1cccc([N+](=O)[O-])c1,89*,-1,-4,-1,11,17,62*
COc1cc(C(=O)Nc2nc(OC)c(-c3ccccc3)c(OC)n2)cc(OC)c1OC,50*,15,-14,-4,6,-12,43*
O=C(Oc1c(Cl)cc(Cl)c2cccnc12)c1cccs1,29,13,18,8,1,-6,/
CCOc1ccc(C(=O)O/N=C(\N)c2ccccn2)cc1,114*,67*,-28,88*,13,68*,95*
Cc1cccc(N2CCN(C(=O)C3CCN(c4ncnc5c4nc4n5CCCCC4)CC3)CC2)c1C,52*,50,6,11,-14,6,58*
COc1cc(C2NC(=O)NC(C)=C2C(=O)OC2CCCCC2)cc(Cl)c1O (configuration not stated),20,-6,5,-16,13,20,/
COc1ccc(CCn2c(=N)c(C(=O)NC3CCCC3)cc3c(=O)n4cccc(C)c4nc32)cc1,99*,12,-3,4,-19,-10,64*
CN(C)c1ccc(C=C2C=Cc3ccccc32)cc1,-215,-35,-8,-26,-9,-190,/
CN1CCN(c2ccccc2NC(=O)c2ccc(N3CCCC3)c([N+](=O)[O-])c2)CC1,24,-16,6,-3,-5,-11,/
COc1cccc(-c2cnc(C(O)c3cc(C)c(OC)c(C)c3)[nH]2)c1 (configuration not stated),8,/,16,/,-6,4,/
Cc1cc(=O)oc2cc(OCC(=O)c3ccc4c(c3)NC(=O)CO4)ccc12,53*,1,-4,0,0,-2,5
CCC(c1nnnn1-c1c(C)cccc1C)N1CCN(CCN2CCOCC2)CC1 (configuration not stated),/,/,/,/,/,4,/
CCCCCCCC/C=C\CCCCCCCC(=O)NCCc1ccc(O)c(O)c1,-13,40,6,-75,59*,18,/
Cc1ccc(C)c(C(=O)CN2C(=O)c3ccccc3S2(=O)=O)c1,1,16,0,14,9,-53,/
